According to PubChem BioAssay (EPA / NIEHS):
The source made the active and inactive calls. The calls were made as follows: active = hit-call score of the fitted dose curve at least 0.9, where 1 is the maximum; inactive = score below 0.9.

Tests used:
[1] = read-out: Thrombomodulin, THBD (gene 7056); assay: BSK_CASM3C_Thrombomodulin: BioMAP Diversity Plus: CASM3C Assay for Thrombomodulin Biomarker Activity (AID 2283051); conditions: primary human coronary artery smooth muscle cells; actives raise or lower the signal;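 also: thrombomodulin protein level measured by ELISA 24 h after dosing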
[2] = read-out: Tissue Factor, F3 (gene 2152); assay: BSK_CASM3C_TissueFactor: BioMAP Diversity Plus: CASM3C Assay for Tissue Factor Biomarker Activity (AID 2283052); conditions: primary human coronary artery smooth muscle cells; actives raise or lower the signal;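 also: cell surface tissue factor protein level read by ELISA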
[3] = read-out: Interferon-gamma inducible Protein 10 (IP10), CXCL10 (gene 3627); assay: BSK_hDFCGF_IP10: BioMAP Diversity Plus: hDFCGF Assay for Interferon-gamma inducible Protein 10 (IP10) Biomarker Activity (AID 2283053); conditions: primary human foreskin fibroblasts; actives raise or lower the signal
In short: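 ELISA read-out of IP-10 (CXCL10) from primary human skin fibroblasts, 24 h after compound addition. Gain or loss of signal versus DMSO baseline, bidirectional curve fitting.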

[4] = read-out: Urokinase-type plasminogen activator receptor (uPAR), PLAUR (gene 5329); assay: BSK_CASM3C_uPAR: BioMAP Diversity Plus: CASM3C Assay for Urokinase-type plasminogen activator receptor (uPAR) Biomarker Activity (AID 2283054); conditions: primary human coronary artery smooth muscle cells; actives raise or lower the signal;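 also: cell-surface uPAR protein level quantified by ELISA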
[5] = read-out: Vascular cell adhesion molecule 1 (VCAM1), VCAM1 (gene 7412); assay: BSK_CASM3C_VCAM1: BioMAP Diversity Plus: CASM3C Assay for Vascular cell adhesion molecule 1 (VCAM1) Biomarker Activity (AID 2283055); conditions: primary human coronary artery smooth muscle cells; actives raise or lower the signal;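 also: VCAM-1 protein level quantified by ELISA on the cells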
[6] = read-out: Collagen III, COL3A1 (gene 1281); assay: BSK_hDFCGF_CollagenIII: BioMAP Diversity Plus: hDFCGF Assay for Collagen III Biomarker Activity (AID 2283056); conditions: primary human foreskin fibroblasts; actives raise or lower the signal
In short: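 ELISA readout of Collagen III in human dermal (foreskin) fibroblasts, taken 24 h post-treatment. Gain or loss relative to DMSO vehicle fitted in both directions.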

[7] = read-out: Epidermal growth factor receptor (EGFR), EGFR (gene 1956); assay: BSK_hDFCGF_EGFR: BioMAP Diversity Plus: hDFCGF Assay for Epidermal growth factor receptor (EGFR) Biomarker Activity (AID 2283057); conditions: primary human foreskin fibroblasts; actives raise or lower the signal
In short: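 ELISA readout of EGFR on human dermal fibroblasts (primary foreskin cells), 24 h post-dosing; bidirectional curve fit vs DMSO baseline, gain or loss of signal scored.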

[8] = read-out: Interleukin-8 (IL8), CXCL8 (gene 3576); assay: BSK_hDFCGF_IL8: BioMAP Diversity Plus: hDFCGF Assay for Interleukin-8 (IL8) Biomarker Activity (AID 2283058); conditions: primary human foreskin fibroblasts; actives raise or lower the signal
In short: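 IL-8 levels read by ELISA at 24 hours after dosing human skin fibroblast cultures. Parallel SRB staining assessed overt cytotoxicity, and gain or loss of signal was fitted against DMSO control.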

[9] = BSK_hDFCGF_Proliferation: Cell Proliferation Assessment in the BioMAP Diversity Plus: hDFCGF Assay (AID 2283059); conditions: primary human foreskin fibroblasts;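 also: curves fitted for both rise and fall of signal versus DMSO baseline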
In short: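 Total protein read at 560 nm after 0.1% SRB staining of TCA-fixed human skin fibroblasts, […]. Activity is fitted in both directions relative to DMSO as baseline.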

[10] = read-out: Macrophage colony-stimulating factor (MCSF), CSF1 (gene 1435); assay: BSK_hDFCGF_MCSF: BioMAP Diversity Plus: hDFCGF Assay for Macrophage colony-stimulating factor (MCSF) Biomarker Activity (AID 2283060); conditions: primary human foreskin fibroblasts; actives raise or lower the signal
In short: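 M-CSF levels read by ELISA at 24 h post-dosing in human skin fibroblasts. Parallel cultures stained with SRB assessed cytotoxicity at the same time point; response fitted in both directions against the DMSO baseline.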

[11] = read-out: TIMP metallopeptidase inhibitor 1 (TIMP1), TIMP1 (gene 7076); assay: BSK_hDFCGF_TIMP1: BioMAP Diversity Plus: hDFCGF Assay for TIMP metallopeptidase inhibitor 1 (TIMP1) Biomarker Activity (AID 2283062); conditions: primary human foreskin fibroblasts; actives raise or lower the signal
In short: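 TIMP-1 measured by ELISA 24 h after chemical dosing of primary human skin fibroblasts, with gain or loss fitted relative to DMSO. Parallel SRB staining (560 nm) monitored overt cytotoxicity.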

[12] = read-out: Matrix Metallopeptidase 1 (MMP1), MMP1 (gene 4312); assay: BSK_hDFCGF_MMP1: BioMAP Diversity Plus: hDFCGF Assay for Matrix Metallopeptidase 1 (MMP1) Biomarker Activity (AID 2283064); conditions: primary human foreskin fibroblasts; actives raise or lower the signal
In short: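 ELISA read-out of MMP1 from human foreskin fibroblasts (primary skin cells), 24 h post-dose. Gain or loss of signal was fitted bidirectionally versus DMSO negative control; cytotoxicity was checked by SRB in parallel cultures.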

[13] = read-out: Vascular cell adhesion molecule 1 (VCAM1), VCAM1 (gene 7412); assay: BSK_hDFCGF_VCAM1: BioMAP Diversity Plus: hDFCGF Assay for Vascular cell adhesion molecule 1 (VCAM1) Biomarker Activity (AID 2283065); conditions: primary human foreskin fibroblasts; actives raise or lower the signal;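 as to AC50: VCAM-1 protein level quantified by ELISA after 24 h chemical exposure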
In short: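 ELISA readout of VCAM-1 on human dermal fibroblast primary cultures, 24 h after chemical exposure. Gain or loss of signal fitted in both directions against DMSO baseline.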

[14] = read-out: Plasminogen activator inhibitor-1 (PAI1), SERPINE1 (gene 5054); assay: BSK_hDFCGF_PAI1: BioMAP Diversity Plus: hDFCGF Assay for Plasminogen activator inhibitor-1 (PAI1) Biomarker Activity (AID 2283066); conditions: primary human foreskin fibroblasts; actives raise or lower the signal
In short: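 ELISA readout of PAI-1 from primary human skin fibroblast cultures, 24 h after compound addition. Gain or loss of signal was fitted bidirectionally against DMSO baseline.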

[15] = read-out: Intercellular Adhesion Molecule 1 (ICAM1), ICAM1 (gene 3383); assay: BSK_KF3CT_ICAM1: BioMAP Diversity Plus: KF3CT Assay for Intercellular Adhesion Molecule 1 (ICAM1) Biomarker Activity (AID 2283067); conditions: primary human keratinocytes with fibroblasts; actives raise or lower the signal
In short: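 Cell-surface ICAM-1 was measured by ELISA 24 h after dosing primary human skin keratinocytes co-cultured with fibroblasts. Parallel SRB staining tracked overt cytotoxicity. Gain or loss of signal was fitted relative to DMSO.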

[16] = read-out: Interferon-gamma inducible Protein 10 (IP10), CXCL10 (gene 3627); assay: BSK_KF3CT_IP10: BioMAP Diversity Plus: KF3CT Assay for Interferon-gamma inducible Protein 10 (IP10) Biomarker Activity (AID 2283068); conditions: primary human keratinocytes with fibroblasts; actives raise or lower the signal
In short: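 Human keratinocyte plus foreskin fibroblast primary co-culture exposed to test chemical for 24 h; IP-10 measured by ELISA. Concentration-response fitted bidirectionally against DMSO control as baseline.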

[17] = BSK_KF3CT_SRB: Viability Assessment in the BioMAP Diversity Plus: KF3CT Assay (AID 2283069); conditions: primary human keratinocytes with fibroblasts;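 also: total protein by sulforhodamine B staining as a cytotoxicity measure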
In short: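 SRB read-out at 560 nm (0.1% stain, TCA-fixed cells) gauges overt cytotoxicity in a human skin keratinocyte–fibroblast co-culture 24 h post-dosing. Signal change was fitted bidirectionally relative to DMSO control.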

[18] = read-out: Interleukin-1 alpha (IL1a), IL1A (gene 3552); assay: BSK_KF3CT_IL1a: BioMAP Diversity Plus: KF3CT Assay for Interleukin-1 alpha (IL1a) Biomarker Activity (AID 2283070); conditions: primary human keratinocytes with fibroblasts; actives raise or lower the signal
In short: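 Primary skin co-culture (keratinocytes, foreskin fibroblasts), 24 h exposure; ELISA for IL-1a; bidirectional curve fit vs DMSO.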

In the case of COc1nn(CSP(=S)(OC)OC)c(=O)s1, the outcome [1] was “inactive”, the outcome [2] was “inactive” and the AC50 [3] was 20 µM (active). For the same compound, the outcome [4] was “inactive”, the outcome [5] was “inactive” and the outcome [6] was “inactive”. For the same compound, the outcome [7] was “inactive”, the outcome [8] was “inactive” and the outcome [9] was “inactive”. For the same compound, the outcome [10] was “inactive”, the outcome [11] was “inactive” and the outcome [12] was “inactive”. The outcome [13] was “inactive”, the outcome [14] was “inactive” and the outcome [15] was “inactive”. The outcome [16] was “inactive”, the outcome [17] was “inactive” and the outcome [18] was “inactive”.
With O=C(Nc1ccccc1)Nc1cnns1 the outcome [1] was “inactive”, the outcome [2] was “inactive” and the outcome [3] was “inactive”. For the same compound, the outcome [4] was “inactive”, the outcome [5] was “inactive” and the outcome [6] was “inactive”. The outcome [7] was “inactive”, the outcome [8] was “inactive” and the outcome [9] was “inactive”. For the same compound, the outcome [10] was “inactive”, the outcome [11] was “inactive” and the outcome [12] was “inactive”. The outcome [13] was “inactive”, the outcome [14] was “inactive” and the outcome [15] was “inactive”. For the same compound, the outcome [16] was “inactive”, the outcome [17] was “inactive” and the outcome [18] was “inactive”.
With O=C(O)COc1ccc(Cl)cc1Cl the outcome [1] was “inactive”, the outcome [2] was “inactive” and the outcome [3] was “inactive”. The outcome [4] was “inactive”, the outcome [5] was “inactive” and the outcome [6] was “inactive”. For the same compound, the outcome [7] was “inactive”, the outcome [8] was “inactive” and the outcome [9] was “inactive”. The outcome [10] was “inactive”, the outcome [11] was “inactive” and the outcome [12] was “inactive”. The outcome [13] was “inactive”, the outcome [14] was “inactive” and the outcome [15] was “inactive”. The outcome [16] was “inactive”, the outcome [17] was “inactive” and the outcome [18] was “inactive”.
For CCc1ccc(C(=O)NN(C(=O)c2cc(C)cc(C)c2)C(C)(C)C)cc1, the outcome [1] was “inactive”, the outcome [2] was “inactive” and the outcome [3] was “inactive”. For the same compound, the outcome [4] was “inactive”, the outcome [5] was “inactive” and the outcome [6] was “inactive”. For the same compound, the outcome [7] was “inactive”, the outcome [8] was “inactive” and the outcome [9] was “inactive”. For the same compound, the outcome [10] was “inactive”, the outcome [11] was “inactive” and the outcome [12] was “inactive”. The outcome [13] was “inactive”, the outcome [14] was “inactive” and the outcome [15] was “inactive”. For the same compound, the outcome [16] was “inactive”, the outcome [17] was “inactive” and the outcome [18] was “inactive”.
For CNC(=O)Oc1cccc(N=CN(C)C)c1, the outcome [1] was “inactive”, the outcome [2] was “inactive” and the AC50 [3] was 15.2 µM (active). For the same compound, the outcome [4] was “inactive”, the outcome [5] was “inactive” and the outcome [6] was “inactive”. The outcome [7] was “inactive”, the outcome [8] was “inactive” and the AC50 [9] was 24.2 µM (active). For the same compound, the AC50 [10] was 15.9 µM (active), the outcome [11] was “inactive” and the outcome [12] was “inactive”. For the same compound, the AC50 [13] was 8.35 µM (active), the outcome [14] was “inactive” and the outcome [15] was “inactive”. For the same compound, the outcome [16] was “inactive”, the outcome [17] was “inactive” and the outcome [18] was “inactive”.
